# Source: the supplement of paper PMC4466140
# Experiments:
# Assay in all cases: SPOT peptide array binding signal intensity (averaged, normalized) (arbitrary units (background-subtracted, floor 0; scale differs between SH3 domains)); higher = stronger binding of the SH3 domain to the peptide
# [1] = biological target: AgAbp1
# Procedure: (§1)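 GST-tagged SH3 domains from S. cerevisiae (Sc), A. gossypii (Ag), C. albicans (Ca) and S. pombe (Sp) were incubated at 10 ug/ml overnight at 4 C on cellulose SPOT membranes carrying 292 synthetic 15-mer peptides mined from the S. cerevisiae proteome (cysteines replaced by serines). Binding was detected with anti-GST antibody, HRP secondary and chemiluminescence, quantified with Genespotter, and reported as normalized spot intensities averaged over biological replicates.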
# [2] = biological target: AgBbc1
# Procedure: as §1
# [3] = biological target: AgBem1-D1
# Procedure: as §1
# [4] = biological target: AgBzz1-D1
# Procedure: as §1
# [5] = biological target: AgBzz1-D2
# Procedure: as §1
# [6] = biological target: AgCyk3
# Procedure: as §1
# [7] = biological target: AgFus1
# Procedure: as §1
# [8] = biological target: AgHof1
# Procedure: as §1
# [9] = biological target: AgHse1
# Procedure: as §1
# [10] = biological target: AgLsb1
# Procedure: as §1
# [11] = biological target: AgLsb4
# Procedure: as §1
# [12] = biological target: AgMyo5
# Procedure: as §1
# [13] = biological target: AgNbp2
# Procedure: as §1
# [14] = biological target: AgRvs167
# Procedure: as §1
# [15] = biological target: AgSho1
# Procedure: as §1
# [16] = biological target: AgSla1-D1-D2
# Procedure: as §1
# [17] = biological target: AgSla1-D3
# Procedure: as §1
# [18] = biological target: CaAbp1-D1
# Procedure: as §1
# [19] = biological target: CaAbp1-D2
# Procedure: as §1
# [20] = biological target: CaBbc1
# Procedure: as §1
# [21] = biological target: CaBem1-D1
# Procedure: as §1
# [22] = biological target: CaBzz1-D1
# Procedure: as §1
# [23] = biological target: CaBzz1-D2
# Procedure: as §1
# [24] = biological target: CaCyk3
# Procedure: as §1
# [25] = biological target: CaFus1
# Procedure: as §1
# [26] = biological target: CaHof1
# Procedure: as §1
# [27] = biological target: CaHse1
# Procedure: as §1
# [28] = biological target: CaLsb1
# Procedure: as §1
# [29] = biological target: CaLsb4
# Procedure: as §1
# [30] = biological target: CaMyo5
# Procedure: as §1
# [31] = biological target: CaNbp2
# Procedure: as §1
# [32] = biological target: CaRvs167
# Procedure: as §1
# [33] = biological target: CaRvs167-3
# Procedure: as §1
# [34] = biological target: CaSho1
# Procedure: as §1
# [35] = biological target: CaSla1-D1-D2
# Procedure: as §1
# [36] = biological target: CaSla1-D3
# Procedure: as §1
# [37] = biological target: ScAbp1
# Procedure: as §1
# [38] = biological target: ScBbc1
# Procedure: as §1
# [39] = biological target: ScBem1-D1
# Procedure: as §1
# [40] = biological target: ScBzz1-D1
# Procedure: as §1
# [41] = biological target: ScBzz1-D2
# Procedure: as §1
# [42] = biological target: ScCyk3
# Procedure: as §1
# [43] = biological target: ScFus1
# Procedure: as §1
# [44] = biological target: ScHof1
# Procedure: as §1
# [45] = biological target: ScHse1
# Procedure: as §1
# [46] = biological target: ScLsb1
# Procedure: as §1
# [47] = biological target: ScLsb2
# Procedure: as §1
# [48] = biological target: ScLsb3
# Procedure: as §1
# [49] = biological target: ScLsb4
# Procedure: as §1
# [50] = biological target: ScMyo3
# Procedure: as §1
# [51] = biological target: ScMyo5
# Procedure: as §1
# [52] = biological target: ScNbp2
# Procedure: as §1
# [53] = biological target: ScPex13
# Procedure: as §1
# [54] = biological target: ScRvs167
# Procedure: as §1
# [55] = biological target: ScSho1
# Procedure: as §1
# [56] = biological target: ScSla1-D1-D2
# Procedure: as §1
# [57] = biological target: ScSla1-D3
# Procedure: as §1
# [58] = biological target: SpAbp1-D1
# Procedure: as §1
# [59] = biological target: SpBbc1
# Procedure: as §1
# [60] = biological target: SpBzz1-D1
# Procedure: as §1
# [61] = biological target: SpBzz1-D2
# Procedure: as §1
# [62] = biological target: SpCyk3
# Procedure: as §1
# [63] = biological target: SpHof1
# Procedure: as §1
# [64] = biological target: SpHof1-2
# Procedure: as §1
# [65] = biological target: SpHof1-3
# Procedure: as §1
# [66] = biological target: SpHse1
# Procedure: as §1
# [67] = biological target: SpLsb1
# Procedure: as §1
# [68] = biological target: SpLsb4
# Procedure: as §1
# [69] = biological target: SpMyo1
# Procedure: as §1
# [70] = biological target: SpNbp2
# Procedure: as §1
# [71] = biological target: SpPex13
# Procedure: as §1
# [72] = biological target: SpRvs167
# Procedure: as §1
# [73] = biological target: SpSla1-D1-D2
# Procedure: as §1
# [74] = biological target: SpSla1-D3
# Procedure: as §1
binder,measurement,setting,value
LKRITSPPLPPRADS,SPOT peptide array binding signal intensity,[1],20.5
same,SPOT peptide array binding signal intensity,[2],427
same,SPOT peptide array binding signal intensity,[3],59
same,SPOT peptide array binding signal intensity,[4],87.5
same,SPOT peptide array binding signal intensity,[5],82
same,SPOT peptide array binding signal intensity,[6],1
same,SPOT peptide array binding signal intensity,[7],2
same,SPOT peptide array binding signal intensity,[8],678
same,SPOT peptide array binding signal intensity,[9],49
same,SPOT peptide array binding signal intensity,[10],1010
same,SPOT peptide array binding signal intensity,[11],5100
same,SPOT peptide array binding signal intensity,[12],3.25
same,SPOT peptide array binding signal intensity,[13],22
same,SPOT peptide array binding signal intensity,[14],1890
same,SPOT peptide array binding signal intensity,[15],4
same,SPOT peptide array binding signal intensity,[16],≤ 0
same,SPOT peptide array binding signal intensity,[17],4.75
same,SPOT peptide array binding signal intensity,[18],134
same,SPOT peptide array binding signal intensity,[19],96
same,SPOT peptide array binding signal intensity,[20],1010
same,SPOT peptide array binding signal intensity,[21],24.5
same,SPOT peptide array binding signal intensity,[22],1940
same,SPOT peptide array binding signal intensity,[23],423
same,SPOT peptide array binding signal intensity,[24],25.5
same,SPOT peptide array binding signal intensity,[25],99.5
same,SPOT peptide array binding signal intensity,[26],4.25
same,SPOT peptide array binding signal intensity,[27],124
same,SPOT peptide array binding signal intensity,[28],1.5
same,SPOT peptide array binding signal intensity,[29],6040
same,SPOT peptide array binding signal intensity,[30],2.5
same,SPOT peptide array binding signal intensity,[31],47
same,SPOT peptide array binding signal intensity,[32],2070
same,SPOT peptide array binding signal intensity,[33],9.5
same,SPOT peptide array binding signal intensity,[34],9.5
same,SPOT peptide array binding signal intensity,[35],244
same,SPOT peptide array binding signal intensity,[36],2
same,SPOT peptide array binding signal intensity,[37],16.5
same,SPOT peptide array binding signal intensity,[38],35.2
same,SPOT peptide array binding signal intensity,[39],10
same,SPOT peptide array binding signal intensity,[40],56
same,SPOT peptide array binding signal intensity,[41],18
same,SPOT peptide array binding signal intensity,[42],2
same,SPOT peptide array binding signal intensity,[43],1
same,SPOT peptide array binding signal intensity,[44],234
same,SPOT peptide array binding signal intensity,[45],91.5
same,SPOT peptide array binding signal intensity,[46],661
same,SPOT peptide array binding signal intensity,[47],1120
same,SPOT peptide array binding signal intensity,[48],7910
same,SPOT peptide array binding signal intensity,[49],5640
same,SPOT peptide array binding signal intensity,[50],24
same,SPOT peptide array binding signal intensity,[51],≤ 0
same,SPOT peptide array binding signal intensity,[52],77.5
same,SPOT peptide array binding signal intensity,[53],2230
same,SPOT peptide array binding signal intensity,[54],3220
same,SPOT peptide array binding signal intensity,[55],270
same,SPOT peptide array binding signal intensity,[56],492
same,SPOT peptide array binding signal intensity,[57],36.2
same,SPOT peptide array binding signal intensity,[58],118
same,SPOT peptide array binding signal intensity,[59],3
same,SPOT peptide array binding signal intensity,[60],1080
same,SPOT peptide array binding signal intensity,[61],1.75
same,SPOT peptide array binding signal intensity,[62],3
same,SPOT peptide array binding signal intensity,[63],168
same,SPOT peptide array binding signal intensity,[64],17.2
same,SPOT peptide array binding signal intensity,[65],140
same,SPOT peptide array binding signal intensity,[66],47.5
same,SPOT peptide array binding signal intensity,[67],1600
same,SPOT peptide array binding signal intensity,[68],4790
same,SPOT peptide array binding signal intensity,[69],102
same,SPOT peptide array binding signal intensity,[70],≤ 0
same,SPOT peptide array binding signal intensity,[71],≤ 0
same,SPOT peptide array binding signal intensity,[72],3150
same,SPOT peptide array binding signal intensity,[73],1
same,SPOT peptide array binding signal intensity,[74],1.5
